# Results filed as inconclusive are left out. A call without a number means that no potency is given here. A structure can be active in one record and inactive in another. The source made the active and inactive calls. Unless noted, the call rests on the fitted dose curve; in most records, active means well fitted curve in the direction sought with a large enough effect in the repeat runs; inconclusive means weak or mixed curves; inactive means no such curve, though single readings can be large; an effect the other way counts as inactive or inconclusive. Non-standard residues stand in square brackets, D forms with d. Residues, ends and D or L forms follow the SMILES beside them. *: point of attachment. Sta = CC(C)C[C@H](N)[C@@H](O)CC(=O)O; Isovaleryl = CC(C)CC(=O)*
# Columns and labels:
# [1] = qHTS assay to identify small molecule antagonists of the glucocorticoid receptor (GR) signaling pathway - cell viability counter screen (AID 720693); further: nearly all actives have a fitted effect of over 55% in size
# [2] = qHTS assay for identifying genotoxic compounds that show differential cytotoxicity against isogenic chicken DT40 cell lines with known DNA damage response pathways - wild type cell line (AID 743012); further: nearly all actives have a fitted effect of over 60% in size
# Summary of the method: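 CellTiter-Glo luminescence readout of viability in wild type DT40 cells after 40 h compound exposure at 37 C/5% CO2; 300 cells/well; reagent incubated 30 min at room temperature before reading.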
# [3] = qHTS assay for identifying genotoxic compounds that show differential cytotoxicity against isogenic chicken DT40 cell lines with known DNA damage response pathways - Rad54/Ku70 mutant cell line (AID 743015); further: nearly all actives have a fitted effect of over 60% in size
# [4] = qHTS assay to identify small molecule antagonists of the androgen receptor (AR) signaling pathway using the MDA cell line - cell viability counter screen (AID 743041; further: nearly all actives have a fitted effect of over 45% in size)
# Summary of the method: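 Cytotoxicity counter screen: MDA-kb2 AR-luc cells, compound + R1881, 16 h, 37C, 0% CO2; CellTiter-Fluor added at 15.5 h, fluorescence read after 30 min.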
# [5] = qHTS assay to identify small molecule antagonists of the thyroid receptor (TR) signaling pathway - cell viability counter screen (AID 743064); further: nearly all actives have a fitted effect of over 50% in size
# Summary of the method: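 Rat GH3 pituitary tumor cells stably expressing two TR response elements driving luciferase were plated, rested 4 h, then dosed with library compounds and T3 (1 nM final). After 23.5 h at 37 °C, CellTiter-Fluor was added for 30 min and fluorescence recorded.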
# [6] = qHTS assay to identify small molecule antagonists of the thyroid receptor (TR) signaling pathway (AID 743065); further: series mostly up to about 70 µM; nearly all actives have a fitted effect of over 55% in size
# Summary of the method: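 GH3.TRE-Luc rat pituitary cells (two TREs driving luciferase) were dosed with compound, then stimulated with 1 nM T3 (final) for 23.5 h at 37 C. ONE-Glo luminescence was the read-out, with CellTiter-Fluor fluorescence as the cytotoxicity counter-screen.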
# [7] = system: thyroid hormone receptor (rat, GH3 cells); assay: qHTS assay to identify small molecule agonists of the thyroid receptor (TR) signaling pathway (AID 743066; calls by dose curve)
# [8] = qHTS assay to identify small molecule antagonists of the estrogen receptor alpha (ER-alpha) signaling pathway - cell viability counter screen (AID 743074; calls by dose curve;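 further: HEK293 cells carrying ER-alpha-UAS-bla reporter stimulated with 17beta-estradiol; nearly all actives have a fitted effect of over 45% in size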)
# [9] = qHTS assay to identify small molecule antagonists of the estrogen receptor alpha (ER-alpha) signaling pathway using the BG1 cell line - cell viability counter screen (AID 743081);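 further: compound given together with 17beta-estradiol as the ER stimulus; series mostly up to about 70 µM; nearly all actives have a fitted effect of over 45% in size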
# Aromatase (Homo sapiens) = Aromatase (Homo sapiens) (UniProt P11511); assay: qHTS assay to identify aromatase inhibitors (AID 743083); further: series mostly up to about 70 µM; nearly all actives have a fitted effect of over 55% in size
# Chain of Aromatase (Homo sapiens) (P11511 whole entry, looked up): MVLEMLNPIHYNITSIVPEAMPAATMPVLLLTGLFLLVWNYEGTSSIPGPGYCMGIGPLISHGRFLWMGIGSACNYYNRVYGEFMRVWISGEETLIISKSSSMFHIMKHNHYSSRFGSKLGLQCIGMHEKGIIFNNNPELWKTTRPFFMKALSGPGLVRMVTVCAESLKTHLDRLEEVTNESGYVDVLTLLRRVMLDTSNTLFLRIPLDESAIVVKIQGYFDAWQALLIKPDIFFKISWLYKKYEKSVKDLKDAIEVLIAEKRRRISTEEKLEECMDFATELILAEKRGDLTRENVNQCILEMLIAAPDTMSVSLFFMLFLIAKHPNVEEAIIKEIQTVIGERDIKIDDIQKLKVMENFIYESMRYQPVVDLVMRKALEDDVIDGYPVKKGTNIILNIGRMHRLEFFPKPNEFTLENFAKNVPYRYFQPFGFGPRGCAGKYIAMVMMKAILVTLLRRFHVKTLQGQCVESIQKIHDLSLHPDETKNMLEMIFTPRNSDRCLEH
# [10] = qHTS assay for identifying genotoxic compounds that show differential cytotoxicity against isogenic chicken DT40 cell lines with known DNA damage response pathways - Rev3 mutant cell line (AID 743014); further: nearly all actives have a fitted effect of over 55% in size
# [11] = qHTS assay to identify small molecule antagonists of the androgen receptor (AR) signaling pathway - cell viability counter screen (AID 743033; further: nearly all actives have a fitted effect of over 45% in size)
# [12] = biological target: Androgen receptor (Homo sapiens) (UniProt P10275); assay: qHTS assay to identify small molecule antagonists of the androgen receptor (AR) signaling pathway (AID 743035; active means well fitted inhibition curve with a large enough effect in the signal ratio in the repeat runs, not every such curve was filed as active; the % refers to the signal ratio)
# Chain of Androgen receptor (Homo sapiens) (P10275 whole entry, looked up): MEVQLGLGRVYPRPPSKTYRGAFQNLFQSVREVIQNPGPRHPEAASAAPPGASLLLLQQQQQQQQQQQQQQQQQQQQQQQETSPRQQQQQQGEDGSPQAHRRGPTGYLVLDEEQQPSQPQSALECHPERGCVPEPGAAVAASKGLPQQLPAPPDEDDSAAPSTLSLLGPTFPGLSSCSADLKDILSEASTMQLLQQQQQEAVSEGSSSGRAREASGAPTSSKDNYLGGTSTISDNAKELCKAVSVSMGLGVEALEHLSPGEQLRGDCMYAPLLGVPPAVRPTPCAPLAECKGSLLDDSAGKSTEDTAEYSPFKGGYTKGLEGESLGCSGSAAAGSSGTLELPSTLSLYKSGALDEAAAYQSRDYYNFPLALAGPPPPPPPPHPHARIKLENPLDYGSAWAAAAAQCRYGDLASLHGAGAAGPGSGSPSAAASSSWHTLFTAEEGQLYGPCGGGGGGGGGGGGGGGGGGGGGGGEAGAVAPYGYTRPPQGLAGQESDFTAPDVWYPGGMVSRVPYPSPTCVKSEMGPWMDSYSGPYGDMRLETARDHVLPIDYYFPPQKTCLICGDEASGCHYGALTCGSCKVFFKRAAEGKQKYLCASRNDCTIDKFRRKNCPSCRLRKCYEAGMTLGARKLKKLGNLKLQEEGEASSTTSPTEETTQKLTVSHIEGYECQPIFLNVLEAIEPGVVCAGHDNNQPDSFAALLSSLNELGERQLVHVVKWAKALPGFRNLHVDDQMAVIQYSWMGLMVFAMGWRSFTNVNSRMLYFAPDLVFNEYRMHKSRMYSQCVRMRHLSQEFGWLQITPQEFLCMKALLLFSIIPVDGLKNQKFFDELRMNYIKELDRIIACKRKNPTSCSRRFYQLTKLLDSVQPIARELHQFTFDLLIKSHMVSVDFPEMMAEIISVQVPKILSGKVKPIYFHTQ
# Summary of the method: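 AR-bla HEK293 reporter cells; 4 h settle at 37C/5% CO2; compound + R1881 agonist, 16 h at 37C; LiveBLAzer B/G FRET substrate 2 h RT; fluorescence intensity read. qHTS format.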
# [13] = biological target: Androgen receptor (Homo sapiens) (UniProt P10275); assay: qHTS assay to identify small molecule agonists of the androgen receptor (AR) signaling pathway (AID 743036; active means well fitted activation curve with a large enough effect in the signal ratio in the repeat runs, with a control signal flat, not every such curve was filed as active; the % refers to the signal ratio)
# Summary of the method: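 Quantitative HTS of the Tox21 10K library in HEK293 cells bearing a stably integrated UAS-controlled beta-lactamase reporter. Compound exposure lasted 16 h at 37C. Reporter activity was detected by FRET substrate fluorescence after 2 h at room temperature.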
# [14] = biological target: Androgen receptor (Homo sapiens) (UniProt P10275); assay: qHTS assay to identify small molecule agonists of the androgen receptor (AR) signaling pathway using the MDA cell line (AID 743040; further: nearly all actives have a fitted effect of over 20% in size)
# Summary of the method: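 Luciferase read-out, ONE-Glo, 30 min RT. Cells: MDA-kb2 AR-luc, MMTV promoter with AR and GR response elements. Compound exposure 16 h, 37C, 0% CO2, after 5 h pre-incubation. qHTS agonist mode.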
# [15] = biological target: Androgen receptor (Homo sapiens) (UniProt P10275); assay: qHTS assay to identify small molecule antagonists of the androgen receptor (AR) signaling pathway using the MDA cell line (AID 743042; further: nearly all actives have a fitted effect of over 55% in size)
# Summary of the method: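 MDA-kb2 breast carcinoma cells carrying MMTV-luciferase (AR/GR responsive) were co-treated with compounds and the agonist R1881 for 16 h at 37C. Inhibition read as ONE-Glo luminescence; CellTiter-Fluor fluorescence measured in parallel for cytotoxicity.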
# [16] = biological target: Estrogen receptor (Homo sapiens) (UniProt P03372); assay: qHTS assay to identify small molecule antagonists of the estrogen receptor alpha (ER-alpha) signaling pathway (AID 743069; active means well fitted curve in the direction sought with a large enough effect in the signal ratio in the repeat runs, not every such curve was filed as active; the % refers to the signal ratio)
# Chain of Estrogen receptor (Homo sapiens) (P03372 whole entry, looked up): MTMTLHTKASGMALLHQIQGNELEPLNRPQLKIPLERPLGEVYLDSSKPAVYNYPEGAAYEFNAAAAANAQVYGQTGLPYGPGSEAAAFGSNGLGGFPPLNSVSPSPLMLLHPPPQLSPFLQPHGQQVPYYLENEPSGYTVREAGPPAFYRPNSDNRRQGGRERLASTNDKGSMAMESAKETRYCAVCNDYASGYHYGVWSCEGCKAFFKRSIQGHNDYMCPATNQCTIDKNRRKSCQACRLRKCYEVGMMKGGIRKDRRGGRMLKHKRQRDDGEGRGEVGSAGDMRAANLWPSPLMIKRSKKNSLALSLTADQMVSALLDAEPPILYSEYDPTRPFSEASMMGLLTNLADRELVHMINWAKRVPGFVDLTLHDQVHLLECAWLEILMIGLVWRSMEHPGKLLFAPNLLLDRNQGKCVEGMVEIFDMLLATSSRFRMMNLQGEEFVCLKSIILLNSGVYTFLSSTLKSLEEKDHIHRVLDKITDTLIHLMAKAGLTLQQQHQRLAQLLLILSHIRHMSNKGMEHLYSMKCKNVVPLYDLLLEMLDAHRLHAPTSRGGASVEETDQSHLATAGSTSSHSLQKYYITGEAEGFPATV
# Summary of the method: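 Beta-lactamase FRET fluorescence is read after 2 hr at room temperature with LiveBLAzer B/G substrate. Before that, ER-alpha-bla HEK293 cells sit 4 hr after plating, then receive compound plus 17beta-estradiol and incubate 18 hr at 37C.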
# [17] = biological target: Estrogen receptor (Homo sapiens) (UniProt P03372); assay: qHTS assay to identify small molecule agonists of the estrogen receptor alpha (ER-alpha) signaling pathway (AID 743075; calls by dose curve;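 further: HEK293 GripTite cells with ER-alpha and UAS-driven beta-lactamase reporter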)
# [18] = biological target: Estrogen receptor (Homo sapiens) (UniProt P03372); assay: qHTS assay to identify small molecule agonists of the estrogen receptor alpha (ER-alpha) signaling pathway using the BG1 cell line (AID 743079); further: nearly all actives have a fitted effect of over 20% in size; further: potency means the concentration at half of the fitted maximal effect
# [19] = qHTS assay to identify small molecule antagonists of the estrogen receptor alpha (ER-alpha) signaling pathway using the BG1 cell line (AID 743080; calls by dose curve;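 further: BG1 cells stimulated with 17beta-estradiol alongside compound; series mostly up to about 70 µM; nearly all actives have a fitted effect of over 25% in size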)
# Summary of the method: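 Seeding, 24 h rest, compound transfer from DMSO, 17beta-estradiol addition, 21.5 h incubation, CellTiter-Fluor (30 min, 37 C), then ONE-Glo (30 min, room temperature): this sequence was run on BG1-Luc-4E2 reporter cells.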
smiles,measurement,setting,value
O=C(O)P(=O)(O)O,outcome,[1],inactive
same,Potency,[2],inactive
same,Potency,[3],inactive
same,outcome,[4],inactive
same,Potency,[5],inactive
same,Potency,[6],inactive
same,Potency,[7],inactive
same,Potency,[8],inactive
same,outcome,[9],inactive
same,Potency,Aromatase (Homo sapiens),inactive
O=C[C@@H](O)[C@H](O)[C@H](O)CO,outcome,[1],inactive
same,Potency,[10],inactive
same,Potency,[3],inactive
same,outcome,[11],inactive
same,outcome,[12],inactive
same,outcome,[13],inactive
same,outcome,[14],inactive
same,outcome,[15],inactive
same,Potency,[5],inactive
same,Potency,[6],inactive
same,Potency,[7],inactive
same,Potency,[8],inactive
same,outcome,[9],inactive
same,Potency,Aromatase (Homo sapiens),inactive
C=CC(=O)CC,outcome,[1],inactive
same,Potency,[2],inactive
same,Potency,[10],inactive
same,Potency,[3],inactive
same,outcome,[4],inactive
same,Potency,[5],inactive
same,Potency,[7],inactive
same,Potency,[8],inactive
same,outcome,[9],inactive
same,Potency,Aromatase (Homo sapiens),inactive
CC(=O)OC/C=C(/C)CCC=C(C)C,outcome,[1],inactive
same,Potency,[2],inactive
same,Potency,[3],inactive
same,outcome,[4],inactive
same,Potency,[6],inactive
same,Potency,[7],inactive
same,outcome,[16],inactive
same,Potency,[8],inactive
same,Potency,[17],inactive
same,Potency,[18],inactive
same,Potency,[19],inactive
same,outcome,[9],inactive
same,Potency,Aromatase (Homo sapiens),inactive
CCOC(=O)c1ccc(N(C)C)cc1,outcome,[1],inactive
same,Potency,[2],inactive
same,Potency,[3],inactive
same,outcome,[11],inactive
same,Potency,[6],inactive
same,Potency,[7],inactive
same,Potency,[8],inactive
same,Potency,[17],inactive
same,Potency,[18],54.5 µM (active)
same,outcome,[9],inactive
same,Potency,Aromatase (Homo sapiens),inactive
CC(C)CC(=O)N[C@H](C(=O)N[C@H](C(=O)N[C@@H](CC(C)C)[C@@H](O)CC(=O)N[C@@H](C)C(=O)N[C@@H](CC(C)C)[C@@H](O)CC(=O)O)C(C)C)C(C)C (Isovaleryl-VV[Sta]A[Sta]-OH),outcome,[1],inactive
same,Potency,[2],inactive
same,Potency,[3],inactive
same,outcome,[11],inactive
same,Potency,[5],inactive
same,Potency,[6],inactive
same,Potency,[7],inactive
same,Potency,[8],inactive
same,outcome,[9],inactive
same,Potency,Aromatase (Homo sapiens),inactive
C=CCOC(=O)CCCCCCCC,outcome,[1],inactive
same,Potency,[2],inactive
same,Potency,[10],inactive
same,Potency,[3],inactive
same,Potency,[5],inactive
same,Potency,[6],inactive
same,Potency,[7],inactive
same,outcome,[16],inactive
same,Potency,[8],inactive
same,Potency,[17],inactive
same,Potency,[18],inactive
same,Potency,[19],inactive
same,outcome,[9],inactive
same,Potency,Aromatase (Homo sapiens),inactive
O=C1Nc2ccccc2C1=O,outcome,[1],inactive
same,Potency,[10],inactive
same,Potency,[3],inactive
same,outcome,[11],inactive
same,outcome,[4],inactive
same,Potency,[5],inactive
same,Potency,[6],inactive
same,Potency,[7],inactive
same,Potency,[8],inactive
same,outcome,[9],inactive
same,Potency,Aromatase (Homo sapiens),inactive
Cc1ccc(OC(=O)CC(C)C)cc1,outcome,[1],inactive
same,Potency,[2],inactive
same,Potency,[10],inactive
same,outcome,[11],inactive
same,outcome,[4],inactive
same,Potency,[6],inactive
same,Potency,[7],inactive
same,outcome,[16],inactive
same,Potency,[8],inactive
same,Potency,[17],inactive
same,Potency,[18],inactive
same,Potency,[19],inactive
same,outcome,[9],inactive
same,Potency,Aromatase (Homo sapiens),inactive
C[C@@H]1NC(=O)[C@@H](N)CNC(=O)[C@H](C2CCNC(N)=N2)NC(=O)/C(=C/NC(N)=O)NC(=O)[C@H](CNC(=O)C[C@@H](N)CCCN)NC1=O (stereo partly drawn),outcome,[1],inactive
same,Potency,[2],inactive
same,Potency,[10],inactive
same,Potency,[3],inactive
same,Potency,[5],inactive
same,Potency,[6],inactive
same,Potency,[7],inactive
same,outcome,[16],inactive
same,Potency,[8],inactive
same,Potency,[17],inactive
same,Potency,[18],29.8 µM (active) and inactive
same,Potency,[19],inactive
same,outcome,[9],inactive
same,Potency,Aromatase (Homo sapiens),inactive
CCCCCCCCCCCCCCCCN(C)C,"viability change, negative = cytotoxic",[1],9.67% [at 7.04 µM] (inactive)
same,"activity change, negative = cytotoxicity",[2],9.27% [at 8.52 µM] (inactive)
same,"activity change, negative = inhibition",[12],-9.68% [at 7.04 µM] (inactive)
same,activation,[13],-6% [at 6.9 µM] (inactive)
same,activity change,[14],0.294% [at 8.47 µM] (inactive)
same,"viability change, negative = cytotoxic",[4],-2.54% [at 8.47 µM] (inactive)
same,"activity change, negative = inhibition",[15],19.6% [at 8.47 µM] (inactive)
same,"activity change, negative = cytotoxic",[5],0.507% [at 8.44 µM] (inactive)
same,"activity, negative = inhibition",[6],0.216% [at 8.44 µM] (inactive)
same,activation,[7],0.259% [at 8.08 µM] (inactive)
same,"activity, negative = inhibition",[16],-6.54% [at 6.71 µM] (inactive)
same,"activity, negative = cytotoxicity",[8],-9.33% [at 6.72 µM] (inactive)
same,activation,[17],-5.38% [at 6.71 µM] (inactive)
same,activation,[18],-2.47% [at 8.47 µM] (inactive)
same,"activity change, negative = inhibition",[19],-1.23% [at 8.47 µM] (inactive)
same,"activity change, negative = cytotoxicity",[9],-2.87% [at 8.47 µM] (inactive)
same,"activity, negative = inhibition",Aromatase (Homo sapiens),3.06% [at 8.47 µM] (inactive)
O=C(O)CCC(=O)Nc1ccc(S(=O)(=O)Nc2nccs2)cc1,outcome,[1],inactive
same,Potency,[2],inactive
same,Potency,[3],inactive
same,Potency,[5],inactive
same,Potency,[6],inactive
same,Potency,[7],inactive
same,Potency,[8],inactive
same,outcome,[9],inactive
same,Potency,Aromatase (Homo sapiens),inactive
COc1cc(NS(=O)(=O)c2ccc(N)cc2)ncn1,outcome,[1],inactive
same,Potency,[2],inactive
same,Potency,[10],inactive
same,Potency,[3],inactive
same,outcome,[4],inactive
same,Potency,[5],inactive
same,Potency,[6],inactive
same,Potency,[7],inactive
same,Potency,[8],inactive
same,outcome,[9],inactive
same,Potency,Aromatase (Homo sapiens),inactive

# From PubChem BioAssay (Tox21)
